Results as given in ChEMBL document CHEMBL4649984, “CBP30, a selective CBP/p300 bromodomain inhibitor, suppresses human Th17 responses” (Proc Natl Acad Sci U S A, 2015).
Several values for one entry are separate records, joined by “and”; a condition that tells them apart may be missing. Equal values may be shown once.

What was measured:
[1] = target: Bromodomain-containing protein 4 (Homo sapiens) (UniProt O60885); settings: Compound concentration 10.0 uM, Protein concentration 2.0 uM
[2] = target: T1, Transcription intermediary factor 1-alpha (Homo sapiens) (UniProt O15164); settings: Compound concentration 10.0 uM, Protein concentration 2.0 uM
T1 sequence (whole entry): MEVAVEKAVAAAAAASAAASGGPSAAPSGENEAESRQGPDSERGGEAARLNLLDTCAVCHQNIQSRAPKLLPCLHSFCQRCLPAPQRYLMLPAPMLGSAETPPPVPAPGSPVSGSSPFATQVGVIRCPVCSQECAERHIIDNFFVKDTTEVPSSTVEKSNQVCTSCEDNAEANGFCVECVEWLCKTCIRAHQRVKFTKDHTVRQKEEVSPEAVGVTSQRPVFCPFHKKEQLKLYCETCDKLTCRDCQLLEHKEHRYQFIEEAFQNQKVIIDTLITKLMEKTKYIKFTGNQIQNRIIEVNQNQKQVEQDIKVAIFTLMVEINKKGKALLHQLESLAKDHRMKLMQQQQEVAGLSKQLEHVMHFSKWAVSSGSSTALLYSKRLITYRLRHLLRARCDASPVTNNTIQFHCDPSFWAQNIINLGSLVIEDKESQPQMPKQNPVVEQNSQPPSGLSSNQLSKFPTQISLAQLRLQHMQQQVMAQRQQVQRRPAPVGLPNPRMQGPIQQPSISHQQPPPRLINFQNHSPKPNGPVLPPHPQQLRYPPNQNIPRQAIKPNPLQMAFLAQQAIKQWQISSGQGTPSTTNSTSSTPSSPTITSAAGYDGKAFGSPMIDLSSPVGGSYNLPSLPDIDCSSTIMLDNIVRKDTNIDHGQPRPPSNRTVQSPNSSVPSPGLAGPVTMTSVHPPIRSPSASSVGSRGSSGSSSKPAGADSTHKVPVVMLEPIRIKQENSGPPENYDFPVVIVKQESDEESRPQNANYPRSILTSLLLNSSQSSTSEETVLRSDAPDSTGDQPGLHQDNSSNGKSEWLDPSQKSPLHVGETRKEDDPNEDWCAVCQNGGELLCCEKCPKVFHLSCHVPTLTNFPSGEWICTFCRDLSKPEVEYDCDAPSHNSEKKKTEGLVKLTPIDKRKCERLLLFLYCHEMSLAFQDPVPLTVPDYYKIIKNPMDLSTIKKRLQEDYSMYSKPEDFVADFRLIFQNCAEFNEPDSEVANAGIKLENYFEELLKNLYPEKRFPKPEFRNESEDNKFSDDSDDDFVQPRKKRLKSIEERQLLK

COc1ccc(CCc2nc3cc(-c4c(C)noc4C)ccc3n2C[C@H](C)N2CCOCC2)cc1Cl
ΔTm [1]: 1.65 °C and 2.75 °C
ΔTm [2]: 0.88 °C
